The values below come from PubChem BioAssay.

Test [1] in a line: probe aLefty2 binding to arrayed compounds – biochemical, biotinylated probe, 635/667 nm fluorescence, primary screen (AID 1094).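 Note: score merges spot fluorescence near 667 nm with spot signal-to-noise ratio.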 Conditions: small-molecule microarray, higher = more signal.
Test [2] concerns Noggin (protein binding on small-molecule microarray). Kind of test: small molecules binding Noggin protein – biochemical, 635/667 nm fluorescence, primary screen (AID 1095).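 Note: score merges 667 nm feature fluorescence with signal to noise over triplicate slides.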 Conditions: 635 nm fluorescence, higher = more signal.
For test [3], the target named is Neurogenic locus notch homolog protein 3 (Homo sapiens) (UniProt Q9UM47). The experiment in a line: small molecules binding NOTCH3 protein – biochemical, 635/667 nm fluorescence, primary screen (AID 1096). Conditions: small-molecule microarray, 635 nm fluorescence, higher = more signal.
Chain of Neurogenic locus notch homolog protein 3 (Homo sapiens) (Q9UM47 whole entry, looked up): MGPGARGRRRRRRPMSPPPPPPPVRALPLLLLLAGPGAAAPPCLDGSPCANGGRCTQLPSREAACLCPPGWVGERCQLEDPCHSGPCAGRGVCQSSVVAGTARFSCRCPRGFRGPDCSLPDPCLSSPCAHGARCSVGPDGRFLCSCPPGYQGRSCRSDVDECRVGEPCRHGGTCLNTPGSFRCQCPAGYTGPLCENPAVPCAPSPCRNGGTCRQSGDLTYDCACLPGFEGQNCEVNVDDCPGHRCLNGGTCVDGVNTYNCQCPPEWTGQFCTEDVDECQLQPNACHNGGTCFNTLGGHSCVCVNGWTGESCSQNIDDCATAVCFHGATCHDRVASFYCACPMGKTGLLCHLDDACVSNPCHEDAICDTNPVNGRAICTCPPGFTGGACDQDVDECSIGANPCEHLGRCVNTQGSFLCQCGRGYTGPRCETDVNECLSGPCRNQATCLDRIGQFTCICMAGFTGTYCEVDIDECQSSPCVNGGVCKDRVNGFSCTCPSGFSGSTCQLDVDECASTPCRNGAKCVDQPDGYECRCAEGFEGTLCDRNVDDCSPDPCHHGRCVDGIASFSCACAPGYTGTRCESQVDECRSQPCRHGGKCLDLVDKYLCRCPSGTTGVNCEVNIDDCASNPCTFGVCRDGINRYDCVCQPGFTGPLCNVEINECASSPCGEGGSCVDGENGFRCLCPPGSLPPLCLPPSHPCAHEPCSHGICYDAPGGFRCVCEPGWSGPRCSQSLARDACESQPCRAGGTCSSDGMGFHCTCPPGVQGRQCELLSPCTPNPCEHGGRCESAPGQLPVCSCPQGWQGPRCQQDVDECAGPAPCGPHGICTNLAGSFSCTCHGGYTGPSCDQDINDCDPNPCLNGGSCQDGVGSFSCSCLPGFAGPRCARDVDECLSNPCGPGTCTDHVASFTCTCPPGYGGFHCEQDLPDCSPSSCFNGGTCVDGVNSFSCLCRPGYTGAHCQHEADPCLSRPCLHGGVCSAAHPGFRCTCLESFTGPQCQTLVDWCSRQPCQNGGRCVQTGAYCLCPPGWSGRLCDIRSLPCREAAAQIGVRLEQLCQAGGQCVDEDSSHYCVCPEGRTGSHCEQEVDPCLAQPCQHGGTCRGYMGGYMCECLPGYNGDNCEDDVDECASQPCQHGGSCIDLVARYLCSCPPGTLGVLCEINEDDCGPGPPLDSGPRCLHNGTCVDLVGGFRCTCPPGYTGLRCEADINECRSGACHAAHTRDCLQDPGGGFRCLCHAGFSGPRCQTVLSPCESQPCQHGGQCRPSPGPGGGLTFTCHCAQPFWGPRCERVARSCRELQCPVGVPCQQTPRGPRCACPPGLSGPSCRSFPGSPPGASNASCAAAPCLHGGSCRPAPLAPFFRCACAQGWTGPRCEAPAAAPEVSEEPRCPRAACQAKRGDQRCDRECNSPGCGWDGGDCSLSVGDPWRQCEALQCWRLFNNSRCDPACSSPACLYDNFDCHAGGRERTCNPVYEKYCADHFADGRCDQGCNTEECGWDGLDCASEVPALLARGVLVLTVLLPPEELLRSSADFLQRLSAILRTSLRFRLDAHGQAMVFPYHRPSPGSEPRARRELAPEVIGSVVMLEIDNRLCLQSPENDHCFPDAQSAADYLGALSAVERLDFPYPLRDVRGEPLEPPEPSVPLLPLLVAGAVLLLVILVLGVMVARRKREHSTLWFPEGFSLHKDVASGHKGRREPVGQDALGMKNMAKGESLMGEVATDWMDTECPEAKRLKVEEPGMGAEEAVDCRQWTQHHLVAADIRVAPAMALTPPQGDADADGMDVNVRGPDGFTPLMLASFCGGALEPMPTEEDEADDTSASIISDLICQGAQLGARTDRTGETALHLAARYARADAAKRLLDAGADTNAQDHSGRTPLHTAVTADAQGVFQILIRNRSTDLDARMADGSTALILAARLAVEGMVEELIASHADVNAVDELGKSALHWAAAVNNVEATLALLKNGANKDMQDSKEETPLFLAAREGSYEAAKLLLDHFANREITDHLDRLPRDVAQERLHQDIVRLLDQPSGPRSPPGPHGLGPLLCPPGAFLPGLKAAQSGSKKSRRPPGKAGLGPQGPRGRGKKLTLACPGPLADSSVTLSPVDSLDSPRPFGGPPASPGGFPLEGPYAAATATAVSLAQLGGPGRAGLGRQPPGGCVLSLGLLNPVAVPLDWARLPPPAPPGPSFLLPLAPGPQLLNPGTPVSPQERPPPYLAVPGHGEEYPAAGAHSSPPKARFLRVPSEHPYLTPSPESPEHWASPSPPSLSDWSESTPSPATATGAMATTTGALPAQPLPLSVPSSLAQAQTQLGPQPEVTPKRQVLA
The nature of test [4]: probe aEGFR binding to arrayed compounds – biochemical, biotinylated probe, 635/667 nm fluorescence, primary screen (AID 1097).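 Note: probe is a biotinylated anti-EGFR antibody binding compounds printed on slides; score combines fluorescence near 667 nm and signal to noise of each spot.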 The following applies: small-molecule microarray, higher = more signal.
For test [5], the system named is Plasmodium falciparum Sir2 (PF13_0152, Sir2A). The experiment in a line: Plasmodium falciparum Sir2A binding compounds – biochemical, small-molecule microarray, 635 nm fluorescence, primary screen (AID 1098).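 Note: score merges spot fluorescence intensity with its signal-to-noise ratio.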 Conditions: fluorescence 635 nm, higher = more signal.
The nature of test [6]: probe aDKK1 binding to arrayed compounds – biochemical, biotinylated probe, 635/667 nm fluorescence, primary screen (AID 1099).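 Note: score merges 667nm spot fluorescence with signal to noise across triplicate slides.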 Conditions: small-molecule microarray, higher = more signal.
Test [7] in a line: probe aCHRDL2 binding to arrayed compounds – biochemical, biotinylated probe, 635/667 nm fluorescence, primary screen (AID 1100). The following applies: small-molecule microarray, higher = more signal.
Test [8] in a line: change in splice reporter luminescence, either direction, cell-based, HEK293, spliceosome inhibition project, primary screen (AID 1101).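 Note: HEK293 cells carrying a splicing-competent luciferase reporter gene; test concentration not given here.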 The following applies: HEK293 splicing luciferase reporter, 24 h, higher = more signal, called active from +8 up or from −8 down. Background: Reporter assays use an easily measured gene product as a stand-in for the process of interest.
In test [9] the target is Fibroblast growth factor 10 (Homo sapiens) (UniProt O15520). Kind of test: compounds binding fibroblast growth factor 10 – biochemical, small-molecule microarray, 635 nm fluorescence, primary screen (AID 1102). Conditions: FGF10 binding, fluorescence 635 nm, higher = more signal.
Chain of Fibroblast growth factor 10 (Homo sapiens) (O15520 whole entry, looked up): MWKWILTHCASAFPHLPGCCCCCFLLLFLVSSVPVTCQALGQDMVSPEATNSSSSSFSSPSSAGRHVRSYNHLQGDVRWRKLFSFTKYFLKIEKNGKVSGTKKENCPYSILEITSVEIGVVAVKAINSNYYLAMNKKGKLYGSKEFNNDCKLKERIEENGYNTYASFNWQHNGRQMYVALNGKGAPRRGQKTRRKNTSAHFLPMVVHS
The subject of test [10] is glycogen synthase kinase-3 (GSK3A per assay name; protocol says GSK3B). The experiment in a line: compounds binding glycogen synthase kinase-3 – biochemical, small-molecule microarray, 635 nm fluorescence, GSK3A, primary screen (AID 1103). Note: the record names both GSK3A and GSK3B. Conditions: fluorescence 635 nm, higher = more signal.
Test [11] addresses Epidermal growth factor receptor (Homo sapiens) (UniProt P00533). The experiment in a line: compounds binding epidermal growth factor receptor – biochemical, small-molecule microarray, 635 nm fluorescence, primary screen (AID 1104).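 Note: score merges 667 nm emission intensity with spot signal to noise over triplicate slides.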 Conditions: EGFR binding, higher = more signal.
Test [12] has as its target Follistatin-related protein 3 (Homo sapiens) (UniProt O95633). Kind of test: compounds binding follistatin-related protein 3 – biochemical, small-molecule microarray, 635 nm fluorescence, primary screen (AID 1105).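 Note: score merges emission near 667 nm and signal to noise per printed spot across three slides.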 The following applies: FSTL3 binding, higher = more signal.
Test [13] has as its target Dickkopf-related protein 1 (Homo sapiens) (UniProt O94907). Kind of test: small molecules binding DKK1 protein – biochemical, small-molecule microarray, 635 nm fluorescence scan, primary screen (AID 1106).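 Note: score merges emission near 667 nm with signal to noise over three replicate slides.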 Conditions: higher = more signal.
Test [14] concerns Inhibin beta A chain (activin A). Kind of test: small molecules binding activin A – biochemical, small-molecule microarray, 635 nm fluorescence scan, primary screen (AID 1107).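 Note: mouse activin A protein probed at 4.33 µg/mL on printed slides; score merges bound-protein fluorescence near 667 nm with spot signal-to-noise.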 The following applies: INHBA, higher = more signal.
Test [15] deals with Human papillomavirus type 1a protein E7 (residues 44-93). Kind of test: small molecules binding HPV E7 44-93 – biochemical, small-molecule microarray, residues 44-93, 635 nm fluorescence, primary screen (AID 1108).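 Note: E7 fragment applied at 1 µg/mL in TBST for 1 h at 4 C; score combines spot fluorescence with its signal to noise ratio.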 Conditions: fluorescence 635 nm, higher = more signal.
A short description of test [16]: hepatitis C replication reporter changes, two-sided – Huh7 cells, luciferase reporter, HCV replication inhibitor project, primary screen (AID 1109).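 Note: huh7 hepatoma cells harbouring a luciferase neomycin HCV replicon reporter; luciferase luminescence as measure of HCV replicon replication; test concentration not given here.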 Conditions: Huh7 HCV replicon luciferase reporter, 48 h; higher = more signal.
Test [17] addresses Left-right determination factor 2 (Homo sapiens) (UniProt O00292). Kind of test: small molecules binding LEFTY2 protein – biochemical, small-molecule microarray, 635 nm fluorescence scan, primary screen (AID 1110). Conditions: higher = more signal.
Test [18] deals with Calmodulin-1 (Homo sapiens) (UniProt P0DP23). The experiment in a line: small molecules binding calmodulin-1 with EGTA – biochemical, small-molecule microarray, Cy5-labelled CALM1, profiling panel (AID 1111).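 Note: labelled calmodulin applied in Tris saline Tween buffer holding calcium plus EGTA and DTT.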 Conditions: Cy5-CALM1 binding fluorescence, higher = more signal.
The target is the same in test [19]. The experiment in a line: small molecules binding Ca-loaded calmodulin-1 – biochemical, small-molecule microarray, Cy5-labelled CALM1, plus calcium, artefact control for SMM control-protein annotation, profiling panel (AID 1112).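 Note: score merges spot fluorescence with signal to noise from triplicate slides.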 The following applies: Cy5-CALM1 binding fluorescence, higher = more signal.
Test [20] can be described thus: probe aWnt5a binding to arrayed compounds – biochemical, biotinylated probe, 635/667 nm fluorescence, primary screen (AID 1113).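 Note: score merges 667 nm fluorescence intensity with signal-to-noise per printed feature.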 The following applies: small-molecule microarray, higher = more signal.

Active and inactive are the calls of the source.

Chain of Left-right determination factor 2 (Homo sapiens) (O00292 whole entry, looked up): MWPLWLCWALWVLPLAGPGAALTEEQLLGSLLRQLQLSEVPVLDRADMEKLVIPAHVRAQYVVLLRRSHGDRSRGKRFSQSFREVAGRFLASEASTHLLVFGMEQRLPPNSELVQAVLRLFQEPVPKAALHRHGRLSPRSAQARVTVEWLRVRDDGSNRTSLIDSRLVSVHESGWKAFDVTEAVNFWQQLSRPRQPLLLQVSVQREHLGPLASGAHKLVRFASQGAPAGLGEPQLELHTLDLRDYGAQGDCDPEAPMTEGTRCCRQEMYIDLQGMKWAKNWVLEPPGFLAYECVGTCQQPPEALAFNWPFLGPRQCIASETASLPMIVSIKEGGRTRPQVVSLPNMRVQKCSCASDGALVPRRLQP
Chain of Dickkopf-related protein 1 (Homo sapiens) (O94907 whole entry, looked up): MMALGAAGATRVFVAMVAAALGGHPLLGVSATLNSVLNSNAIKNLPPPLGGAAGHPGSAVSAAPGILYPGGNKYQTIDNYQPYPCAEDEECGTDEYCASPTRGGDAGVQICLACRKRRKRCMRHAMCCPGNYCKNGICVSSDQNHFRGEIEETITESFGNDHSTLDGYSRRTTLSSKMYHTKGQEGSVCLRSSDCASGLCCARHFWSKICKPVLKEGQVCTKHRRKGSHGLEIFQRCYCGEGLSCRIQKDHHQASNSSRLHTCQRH
Chain of Follistatin-related protein 3 (Homo sapiens) (O95633 whole entry, looked up): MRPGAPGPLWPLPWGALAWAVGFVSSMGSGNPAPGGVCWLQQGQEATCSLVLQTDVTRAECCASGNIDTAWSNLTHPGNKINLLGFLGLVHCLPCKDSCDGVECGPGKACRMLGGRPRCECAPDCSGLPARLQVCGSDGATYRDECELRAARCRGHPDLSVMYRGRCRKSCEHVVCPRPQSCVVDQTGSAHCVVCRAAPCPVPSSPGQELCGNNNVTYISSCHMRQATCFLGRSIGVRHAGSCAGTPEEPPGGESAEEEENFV
Chain of Epidermal growth factor receptor (Homo sapiens) (P00533 whole entry, looked up): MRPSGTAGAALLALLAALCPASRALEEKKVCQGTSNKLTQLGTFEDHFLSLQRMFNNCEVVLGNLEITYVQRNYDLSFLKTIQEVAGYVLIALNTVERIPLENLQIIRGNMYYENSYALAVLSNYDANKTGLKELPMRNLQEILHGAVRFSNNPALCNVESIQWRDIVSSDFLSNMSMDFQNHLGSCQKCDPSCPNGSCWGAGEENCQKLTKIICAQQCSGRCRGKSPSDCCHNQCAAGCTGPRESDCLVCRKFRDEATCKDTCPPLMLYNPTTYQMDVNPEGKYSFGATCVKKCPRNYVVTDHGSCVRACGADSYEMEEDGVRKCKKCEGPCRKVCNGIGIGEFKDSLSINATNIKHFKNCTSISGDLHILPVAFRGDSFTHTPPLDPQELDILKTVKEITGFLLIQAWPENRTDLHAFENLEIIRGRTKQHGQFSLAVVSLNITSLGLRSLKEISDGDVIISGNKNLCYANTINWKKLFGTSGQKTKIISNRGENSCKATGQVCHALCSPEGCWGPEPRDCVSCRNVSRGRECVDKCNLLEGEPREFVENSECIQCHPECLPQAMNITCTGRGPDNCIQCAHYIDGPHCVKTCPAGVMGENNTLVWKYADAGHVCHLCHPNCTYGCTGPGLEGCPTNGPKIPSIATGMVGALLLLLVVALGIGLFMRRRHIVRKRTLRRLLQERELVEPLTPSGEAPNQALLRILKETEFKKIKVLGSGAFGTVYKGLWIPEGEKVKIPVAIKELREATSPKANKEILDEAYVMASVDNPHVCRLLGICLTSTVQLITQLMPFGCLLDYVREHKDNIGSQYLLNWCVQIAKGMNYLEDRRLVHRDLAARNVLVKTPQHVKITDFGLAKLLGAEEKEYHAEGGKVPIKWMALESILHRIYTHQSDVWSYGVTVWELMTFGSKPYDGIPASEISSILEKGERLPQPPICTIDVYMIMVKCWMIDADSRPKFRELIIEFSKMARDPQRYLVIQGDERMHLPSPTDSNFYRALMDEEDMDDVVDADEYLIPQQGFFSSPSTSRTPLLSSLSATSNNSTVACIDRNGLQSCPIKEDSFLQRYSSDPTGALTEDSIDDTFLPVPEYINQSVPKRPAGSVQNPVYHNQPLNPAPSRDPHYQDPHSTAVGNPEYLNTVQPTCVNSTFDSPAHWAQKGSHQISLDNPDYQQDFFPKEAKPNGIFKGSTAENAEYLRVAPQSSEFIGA

As to `C=C1C=C(Br)C2(OCCCO2)[C@H]2OC12` (stereo not given in full), the composite z-score is -0.116 in test [1]; 0.104 in [2]; 0.0347 in [3]; -0.076 in test [4]; 0.313 in test [5]; -0.118 in test [6]. Further, the composite z-score in [7] is -0.533; in test [9], 0.125; in test [10] it was 0.259; in test [11] it was 0.442; in [12], 0.322; in test [13] it was 0.536. The composite z-score in test [14] was 0.831; in test [15] it was -0.524; in test [17], 0.333; in [18], -0.367; in test [19], -0.755; in test [20], -0.176. Moreover, the z-score in test [8] was -0.0861 (inactive); in test [16] it was 1.38.
Consider `CN(C)CCCC[C@@H]1NC(=O)[C@@H]2C[C@H](C(=O)NCCCCCNC(=O)CS)[C@H](c3cccc(OCCO)c3)N2C1=O`, for which the composite z-score was 0.0494 in test [1]; 1.62 in test [2]; 0.162 in test [3]; 0.186 in [4]; 1.72 in test [5]; -0.08 in test [6]. Also, the composite z-score in [7] was -0.305; in test [9] it was 0.551; in test [10], 0.684; in test [11] it was 0.35; in test [12], 0.356; in test [13], 1.08. In addition, the composite z-score in [14] is 0.995; in [15], -0.0825; in test [17], 1; in test [18] it was 0.497; in [19] it was 0.843; in [20], -0.034. For the same compound, the z-score in [8] was -3.22 (inactive); in test [16], 1.94.
Consider `COc1ccc([Si](C)(C)[C@@H]2[C@@H](CC(=O)N3CCC[C@H]3CO)O[C@]3(C(=O)N(Cc4ccc(I)cc4)c4ccccc43)[C@H]2C)cc1`, for which the composite z-score was 0.0662 in test [1]; 0.982 in test [2]; 1.13 in test [3]; 0.0152 in test [4]; 0.648 in test [5]; -0.0319 in test [6]. In addition, the composite z-score in [7] came out at 0.0052; in test [9], 0.637; in test [10] it was 1.29; in test [11] it was 0.743; in [12], 1.23; in test [13], 1.13. Further, the composite z-score in [14] was 0.752; in test [15], 0.152; in test [17] it was 0.46; in test [18], 1.51; in [19], 1.15; in test [20], -0.165. The z-score was -1.62 (inactive) in [8] and -2.22 in [16].
`O=C1O[C@H](c2ccccc2)[C@H](c2ccccc2)N2[C@H]1[C@@H](C(=O)NC[C@H](O)c1ccccc1)[C@]1(C(=O)Nc3ccc(C#CC4(O)CCCCCC4)cc31)[C@H]2c1ccc(O)cc1`: the composite z-score was determined as 0.113 in [1]; 0.927 in [2]; 1.1 in test [3]; 0.0425 in [4]; 0.59 in test [5]; 0.601 in [6]. The composite z-score in [7] came to 0.471; in test [9] it was 1.05; in test [10], 1.15; in [11], 0.251; in test [12], 0.715; in test [13], 0.324. For the same compound, the composite z-score is -0.0905 in test [14]; 1.35 in test [15]; 0.462 in test [17]; 0.612 in test [18]; 0.107 in test [19]; -0.0542 in [20]. Further, the z-score in [8] was 1.13 (inactive); in test [16], 0.34.
Consider `O=C(NO)[C@]1(Cc2ccccc2)N=C(c2ccc(OCCCO)cc2)O[C@@H]1c1ccccc1`, for which the composite z-score in test [1] is 0.0204; in test [2] it was -0.0613; in test [3] it was -1.1; in test [4] it was -0.174; in [5] it was 1.3; in test [6], 0.256. The composite z-score was 0.694 in [7]; -0.227 in test [9]; -0.371 in test [10]; -0.637 in [11]; 0.262 in test [12]; -0.546 in test [13]. For the same compound, the composite z-score in test [14] was -0.169; in test [15] it was -0.281; in test [17], -0.79; in test [18], -0.271; in test [19], 0.309; in test [20], -0.377. Moreover, the z-score in test [8] was -4.02 (inactive); in [16], -1.73.
